Reference: PubChem BioAssay AID1159580 (chemical genetic matrix, 2015)
About 2,000 (36%) of roughly 5,500 compounds were called active. Inconclusive results (about 18%) are left out. Rule as the data show it: active = normalized growth mostly below about 0.91 (no sharp cut-off); inconclusive = no clear call, values can overlap the other calls; inactive = mostly above about 0.92. The list shows a part of the results.

Assay: chemical genetic growth profiling, strain panel (AID 1159580);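 also: tested at 20 µM; growth read once vehicle control cultures reached saturation at 30 °C; 1 = growth at the plate median or of vehicle wells; lower values mean less growth of the strain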
Details: S. cerevisiae deletion strains, growth OD

Measured: normalized growth

COC(=O)/C(C)=C\CC12OC(C)(C)C3CC(C=C4C(=O)c5c(OC)c6c(c(CC=C(C)C)c5OC431)OC(C)(CCC=C(C)C)C=C6)C2=O (centres undefined)
inactive: locus YAL021C, strain ccr4, stronger effect = lower value 0.991 | locus YAL026C, strain drs2, stronger effect = lower value 1.02 | locus YAL030W, strain snc1, stronger effect = lower value 1.03 | locus YBL061C, strain skt5, stronger effect = lower value 1.02 | locus YBR009C, strain hhf1, stronger effect = lower value 0.999 | locus YBR021W, strain FUR4, stronger effect = lower value 1.03 | locus YBR023C, strain chs3, stronger effect = lower value 1.01 | locus YBR171W, strain sec66, stronger effect = lower value 1.03 | locus YBR229C, strain ROT2, stronger effect = lower value 1.01 | locus YBR231C, strain swc5, stronger effect = lower value 1.03 | locus YBR279W, strain paf1, stronger effect = lower value 1.01 | locus YCL011C, strain gbp2, stronger effect = lower value 1.02 | locus YCL016C, strain dcc1, stronger effect = lower value 1.01 | locus YCL029C, strain bik1, stronger effect = lower value 0.983 | locus YCL061C, strain MRC1, stronger effect = lower value 1.01 | locus YCL069W, strain vba3, stronger effect = lower value 1.02 | locus YCR088W, strain abp1, stronger effect = lower value 1.02 | locus YDL005C, strain med2, stronger effect = lower value 1.03 | locus YDL035C, strain GPR1, stronger effect = lower value 0.964 | locus YDL040C, strain nat1, stronger effect = lower value 1.01 | locus YDL074C, strain BRE1, stronger effect = lower value 0.963 | locus YDL101C, strain DUN1, stronger effect = lower value 1.01 | locus YDL185W, strain tfp1, stronger effect = lower value 1.01 | locus YDL192W, strain arf1, stronger effect = lower value 0.987 | locus YDR001C, strain nth1, stronger effect = lower value 1.02 | locus YDR069C, strain doa4, stronger effect = lower value 1.03 | locus YDR101C, strain arx1, stronger effect = lower value 0.989 | locus YDR137W, strain rgp1, stronger effect = lower value 0.946 | locus YDR150W, strain NUM1, stronger effect = lower value 1.01 | locus YDR159W, strain sac3, stronger effect = lower value 1.06 | locus YDR162C, strain NBP2, stronger effect = lower value 0.941 | locus YDR195W, strain ref2 1.02 | locus YDR297W, strain sur2, stronger effect = lower value 1.04 | locus YDR318W, strain mcm21, stronger effect = lower value 0.982 | locus YDR334W, strain swr1, stronger effect = lower value 1.02 | locus YDR335W, strain msn5, stronger effect = lower value 1.02 | locus YDR388W, stronger effect = lower value 0.985 | locus YDR392W, strain spt3, stronger effect = lower value 0.966 | locus YDR502C, strain sam2, stronger effect = lower value 0.979 | locus YEL003W, strain gim4, stronger effect = lower value 1.01 | locus YEL037C, strain rad23, stronger effect = lower value 1.01 | locus YEL061C, strain CIN8 (second series), stronger effect = lower value 1.02 | locus YEL061C, strain CIN8, stronger effect = lower value 1 | locus YER015W, strain faa2, stronger effect = lower value 1.02 | locus YER016W, strain bim1, stronger effect = lower value 1.01 | locus YER110C, stronger effect = lower value 0.988 | locus YER111C, strain swi4, stronger effect = lower value 1.02 | locus YER155C, strain BEM2 (second series), stronger effect = lower value 1.02 | locus YER155C, strain BEM2, stronger effect = lower value 1.01 | locus YER167W, strain BCK2, stronger effect = lower value 0.993 | locus YFR010W, strain ubp6, stronger effect = lower value 1.03 | locus YGL078C, strain dbp3, stronger effect = lower value 0.989 | locus YGL086W, strain mad1, stronger effect = lower value 0.974 | locus YGL167C, strain pmr1, stronger effect = lower value 1.02 | locus YGL173C, strain kem1, stronger effect = lower value 1.02 | locus YGL227W, strain vid30, stronger effect = lower value 1.02 | locus YGL240W, strain doc1, stronger effect = lower value 1.02 | locus YGL248W, strain PDE1, stronger effect = lower value 0.986 | locus YGL253W, strain hxk2, stronger effect = lower value 1.01 | locus YGR135W, strain pre9, stronger effect = lower value 0.997 | locus YGR252W, strain gcn5, stronger effect = lower value 0.987 | locus YHR013C, strain ard1, stronger effect = lower value 0.996 | locus YHR027C, strain rpn1, stronger effect = lower value 1.02 | locus YHR030C, strain SLT2, stronger effect = lower value 1 | locus YHR079C, strain IRE1 (second series), stronger effect = lower value 1 | locus YHR094C, strain hxt1, stronger effect = lower value 1.01 | locus YHR129C, strain ARP1, stronger effect = lower value 0.985 | locus YHR142W, strain chs7, stronger effect = lower value 1.04 | locus YHR200W, strain rpn10, stronger effect = lower value 0.991 | locus YIL066C, strain RNR3, stronger effect = lower value 0.96 | locus YIL073C, strain SPO22, stronger effect = lower value 0.878 | locus YIL125W, strain kgd1, stronger effect = lower value 0.992 | locus YIR030C, strain dcg1, stronger effect = lower value 0.989 | locus YJL092W, strain hpr5, stronger effect = lower value 1.02 | locus YJL095W, strain BCK1 (second series), stronger effect = lower value 1.01 | locus YJL095W, strain BCK1, stronger effect = lower value 0.961 | locus YJL115W, strain asf1, stronger effect = lower value 1.03 | locus YJL129C, strain trk1, stronger effect = lower value 0.987 | locus YJL134W, strain LCB3, stronger effect = lower value 1 | locus YJL154C, strain vps35, stronger effect = lower value 1.02 | locus YJL164C, strain tpk1, stronger effect = lower value 0.988 | locus YJL166W, strain qcr8, stronger effect = lower value 1.01 | locus YJL168C, strain set2, stronger effect = lower value 0.982 | locus YJL187C, strain SWE1 (second series), stronger effect = lower value 0.976 | locus YJL187C, strain SWE1, stronger effect = lower value 1.01 | locus YJR043C, strain POL32, stronger effect = lower value 0.998 | locus YJR075W, strain HOC1, stronger effect = lower value 0.999 | locus YKL009W, strain mrt4, stronger effect = lower value 0.964 | locus YKL068W, stronger effect = lower value 0.992 | locus YKL085W, strain MDH1 (second series), stronger effect = lower value 0.993 | locus YKL085W, strain MDH1, stronger effect = lower value 0.993 | locus YKL160W, strain elf1, stronger effect = lower value 1.02 | locus YKR001C, strain vps1, stronger effect = lower value 0.97 | locus YKR026C, strain gcn3, stronger effect = lower value 1.02 | locus YKR091W, strain srl3, stronger effect = lower value 1.01 | locus YLL001W, strain dnm1, stronger effect = lower value 1 | locus YLL026W, stronger effect = lower value 1.01 | locus YLL041C, strain sdh2, stronger effect = lower value 1.02 | locus YLR027C, strain aat2, stronger effect = lower value 1.01 | locus YLR039C, strain RIC1, stronger effect = lower value 0.893 | locus YLR058C, strain SHM2, stronger effect = lower value 0.993 | locus YLR102C, strain apc9, stronger effect = lower value 1 | locus YLR221C, strain rsa3, stronger effect = lower value 1.02 | locus YLR258W, strain gsy2, stronger effect = lower value 1.03 | locus YLR262C, strain YPT6 (second series), stronger effect = lower value 0.993 | locus YLR262C, strain YPT6, stronger effect = lower value 0.986 | locus YLR268W, strain sec22, stronger effect = lower value 0.961 | locus YLR320W, strain mms22, stronger effect = lower value 1.01 | locus YLR330W, strain CHS5, stronger effect = lower value 1.01 | locus YLR342W, strain FKS1 (second series), stronger effect = lower value 0.977 | locus YLR342W, strain FKS1, stronger effect = lower value 1.03 | locus YLR357W, strain rsc2, stronger effect = lower value 1.01 | locus YLR370C, strain arc18, stronger effect = lower value 1.01 | locus YLR371W, strain rom2, stronger effect = lower value 1.02 | locus YLR384C, strain iki3, stronger effect = lower value 1.01 | locus YLR418C, strain cdc73, stronger effect = lower value 0.941 | locus YML016C, strain PPZ1, stronger effect = lower value 0.994 | locus YML032C, strain rad52, stronger effect = lower value 1 | locus YML120C, strain ndi1, stronger effect = lower value 1.01 | locus YML124C, strain tub3, stronger effect = lower value 0.994 | locus YMR058W, strain fet3, stronger effect = lower value 1.02 | locus YMR078C, strain ctf18, stronger effect = lower value 0.999 | locus YMR125W, strain sto1, stronger effect = lower value 1.02 | locus YMR129W, stronger effect = lower value 1.02 | locus YMR205C, strain PFK2, stronger effect = lower value 0.993 | locus YMR223W, strain ubp8, stronger effect = lower value 0.981 | locus YMR231W, strain pep5, stronger effect = lower value 0.99 | locus YMR263W, strain SAP30, stronger effect = lower value 1 | locus YMR307W, strain GAS1, stronger effect = lower value 1.08 | locus YNL067W, strain RPL9B, stronger effect = lower value 0.988 | locus YNL071W, strain lat1, stronger effect = lower value 1.02 | locus YNL128W, strain TEP1, stronger effect = lower value 0.991 | locus YNL209W, strain ssb2, stronger effect = lower value 1.01 | locus YNL233W, strain BNI4, stronger effect = lower value 0.988 | locus YNL248C, strain rpa49, stronger effect = lower value 1.03 | locus YNL250W, strain rad50, stronger effect = lower value 0.985 | locus YNL271C, strain bni1, stronger effect = lower value 0.982 | locus YNL298W, strain CLA4, stronger effect = lower value 0.976 | locus YNL307C, strain MCK1, stronger effect = lower value 0.997 | locus YNL322C, strain KRE1 (second series), stronger effect = lower value 1.01 | locus YNL322C, strain KRE1, stronger effect = lower value 1 | locus YNR049C, strain mso1, stronger effect = lower value 1.02 | locus YNR052C, strain pop2, stronger effect = lower value 0.983 | locus YOL012C, strain htz1 0.825 | locus YOL147C, strain pex11, stronger effect = lower value 0.991 | locus YOR001W, strain rrp6, stronger effect = lower value 1.03 | locus YOR061W, strain CKA2, stronger effect = lower value 0.984 | locus YOR069W, strain VPS5, stronger effect = lower value 0.996 | locus YOR070C, strain gyp1, stronger effect = lower value 1 | locus YOR080W, strain dia2, stronger effect = lower value 1.02 | locus YOR083W, strain WHI5, stronger effect = lower value 0.99 | locus YOR106W, strain vam3, stronger effect = lower value 1 | locus YOR136W, strain idh2, stronger effect = lower value 0.994 | locus YOR144C, strain elg1, stronger effect = lower value 0.995 | locus YOR184W, strain ser1, stronger effect = lower value 0.978 | locus YOR265W, strain rbl2, stronger effect = lower value 1.01 | locus YOR270C, strain vph1, stronger effect = lower value 1.05 | locus YOR290C, strain snf2, stronger effect = lower value 0.991 | locus YOR316C, strain cot1, stronger effect = lower value 0.986 | locus YPL051W, strain arl3, stronger effect = lower value 0.995 | locus YPL078C, strain atp4, stronger effect = lower value 1.03 | locus YPL106C, strain sse1, stronger effect = lower value 1.01 | locus YPL240C, strain hsp82, stronger effect = lower value 1.02 | locus YPL241C, strain CIN2, stronger effect = lower value 1 | locus YPR119W, strain clb2, stronger effect = lower value 0.992 | locus YPR141C, strain kar3, stronger effect = lower value 0.985 | locus YPR163C, strain tif3, stronger effect = lower value 0.975 | locus YPR167C, strain met16, stronger effect = lower value 0.972 | strain wtn01, stronger effect = lower value 0.984
